In PubChem BioAssay (Tox21):
Results filed as inconclusive are left out. Calls of active or inactive are those of the source. Unless noted, calls follow the shape of the dose curve; as a rule, active = well fitted curve in the direction sought with a large enough effect in the repeat runs; inconclusive = weak or mixed curves; inactive = no such curve, though single readings can be large; an effect the other way counts as inactive or inconclusive.

What was measured:
[1] = A CellTox Green Cytotoxicity Assay to monitor cytotoxicity in HepG2 cells - 24 hour (AID 1224878); also: nearly all actives have a fitted effect of over 45% in size
Procedure, shortened: (§1)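 HepG2 cells were seeded together with the CellTox Green dye at 600 cells/well, left 5 h at 37 C/5% CO2, then given compounds in DMSO. Fluorescence from dye bound to dead-cell DNA was read repeatedly over 40 h of treatment at 37 C.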

[2] = A CellTox Green Cytotoxicity Assay to monitor cytotoxicity in HepG2 cells - 40 hour (AID 1224879); also: nearly all actives have a fitted effect of over 40% in size
Procedure, shortened: as §1

[3] = qHTS RealTime-Glo MT Cell Viability Assay in HEK293 cells - 0 hour (AID 1224880); also: top concentration of the series differs between compounds; nearly all actives have a fitted effect of over 45% in size
Procedure, shortened: (§2)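 HEK293 cells mixed with RealTime-Glo reagents (NanoLuc plus cell-permeant prosubstrate) at 600 cells/well, preincubated 5 h at 37 C/5% CO2, then given 23 nL compound in DMSO. Nonlytic luminescence from viable cells was read at 0, 8, 16, 24, 32 and 40 h.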

[4] = A CellTox Green Cytotoxicity Assay to monitor cytotoxicity in HEK293 cells - 32 hour (AID 1224881); also: nearly all actives have a fitted effect of over 40% in size
Procedure, shortened: (§3)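 HEK293 cells premixed with CellTox Green dye were seeded at 600 cells/well and left 5 h at 37 C/5% CO2 before pin transfer of 23 nL compound in DMSO. Fluorescence from dye bound to dead-cell DNA was read during 40 h treatment.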

[5] = A CellTox Green Cytotoxicity Assay to monitor cytotoxicity in HepG2 cells - 0 hour (AID 1224882); also: nearly all actives have a fitted effect of over 35% in size
Procedure, shortened: as §1

[6] = A CellTox Green Cytotoxicity Assay to monitor cytotoxicity in HepG2 cells - 32 hour (AID 1224883); also: nearly all actives have a fitted effect of over 50% in size
Procedure, shortened: as §1

[7] = A CellTox Green Cytotoxicity Assay to monitor cytotoxicity in HEK293 cells - 8 hour (AID 1224884); also: nearly all actives have a fitted effect of over 35% in size
Procedure, shortened: as §3

[8] = qHTS RealTime-Glo MT Cell Viability Assay in HepG2 cells - 16 hour (AID 1224885); also: nearly all actives have a fitted effect of over 50% in size
Procedure, shortened: (§4)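 Viability was tracked continuously by NanoLuc luminescence from prosubstrate reduced by living HepG2 cells, at successive time points over 40 h of compound exposure. Cells with reagent were preincubated 5 h at 37 °C before compound addition.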

[9] = qHTS RealTime-Glo MT Cell Viability Assay in HEK293 cells - 8 hour (AID 1224887); also: top concentration of the series differs between compounds; nearly all actives have a fitted effect of over 50% in size
Procedure, shortened: as §2

[10] = A CellTox Green Cytotoxicity Assay to monitor cytotoxicity in HEK293 cells - 16 hour (AID 1224888); also: nearly all actives have a fitted effect of over 35% in size
Procedure, shortened: as §3

[11] = qHTS RealTime-Glo MT Cell Viability Assay in HepG2 cells - 0 hour (AID 1224889); also: nearly all actives have a fitted effect of over 50% in size
Procedure, shortened: as §4

[12] = A CellTox Green Cytotoxicity Assay to monitor cytotoxicity in HepG2 cells - 8 hour (AID 1224890); also: nearly all actives have a fitted effect of over 45% in size
Procedure, shortened: as §1

[13] = qHTS assay to identify small molecule antagonists of the estrogen receptor alpha (ER-alpha) signaling pathway using the BG1 cell line in the presence of 0.1 nM 17-beta-estradiol - cell viability counter screen (AID 1259241); also: nearly all actives have a fitted effect of over 40% in size
Procedure, shortened: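 VM7Luc4E2 cells (endogenous full-length ER-alpha, 4xERE-luciferase), cultured 5 days in charcoal-stripped serum, exposed to compounds with 0.1 nM 17beta-estradiol (final) for 22 hr at 37C. Viability read in same wells as live-cell protease fluorescence after 30 min.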

[14] = qHTS assay to identify small molecule antagonists of the androgen receptor (AR) signaling pathway using the MDA cell line in the presence of 0.5 nM R1881 - cell viability counter screen (AID 1259242); also: nearly all actives have a fitted effect of over 45% in size
Procedure, shortened: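 MDA-kb2 cells (human breast carcinoma, stably carrying MMTV-luciferase reporter) were exposed to compounds with 0.5 nM R1881 (final) for 16 hr at 37C, 0% CO2; viability then read as live-cell protease fluorescence (CellTiter-Fluor, 30 min) in the same wells.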

[15] = qHTS assay to identify small molecule HDAC inhibitors (AID 1259364)
Procedure, shortened: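 Wild-type HCT-116 cells were plated overnight, exposed to compounds for 2 h at 37 °C, then given HDAC-Glo class I/II luminogenic reagent for 30 min at room temperature before luminescence was read.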

[16] = qHTS assay to identify small molecule HDAC inhibitors - cell viability counter screen (AID 1259365)
Procedure, shortened: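 Wild-type HCT-116 cells, 1,500/well, cultured overnight, then compound-treated 2 h at 37 C. Viability measured as ATP luminescence with CellTiter-Glo after 30 min at room temperature.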

[17] = biological target: Estrogen receptor (Homo sapiens) (UniProt P03372); assay: qHTS assay to identify small molecule antagonists of the estrogen receptor alpha (ER-alpha) signaling pathway using the BG1 cell line in the presence of 0.1 nM 17-beta-estradiol (AID 1259244); also: nearly all actives have a fitted effect of over 50% in size
Procedure, shortened: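 VM7Luc4E2 cells (endogenous full-length ER-alpha, stable 4xERE-luciferase) were grown 5 days in phenol red-free medium with charcoal-stripped FBS, then exposed 22 h at 37C to compounds plus 0.1 nM (final) 17beta-estradiol; ONE-Glo luminescence read-out.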

[18] = qHTS assay to identify small molecule phospholipidosis (PLD) inducers (AID 1259344; active = well fitted curve in the direction sought with a large enough effect; an effect the other way counts as inactive or inconclusive)
Procedure, shortened: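 HepG2 cells on collagen I, attached 4 h at 37 C, were co-treated with compound and LipidTOX Red dye for 24 h at 37 C, then fixed with paraformaldehyde plus Hoechst 33342 and imaged by high-content microscopy for phospholipid accumulation.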

[19] = qHTS RealTime-Glo MT Cell Viability Assay in HEK293 cells - 24 hour (AID 1224886)
Procedure, shortened: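 Viability tracked continuously by luminescence as live cells reduce a prosubstrate for NanoLuc; HEK293 cells preincubated 5 h, compound-treated at 37 C, and read at 0, 8, 16, 24, 32 and 40 h.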
% is scaled to controls: 0 for no effect and ±100 for the full control effect.

Estrogen receptor (Homo sapiens), sequence (P03372 whole entry, looked up): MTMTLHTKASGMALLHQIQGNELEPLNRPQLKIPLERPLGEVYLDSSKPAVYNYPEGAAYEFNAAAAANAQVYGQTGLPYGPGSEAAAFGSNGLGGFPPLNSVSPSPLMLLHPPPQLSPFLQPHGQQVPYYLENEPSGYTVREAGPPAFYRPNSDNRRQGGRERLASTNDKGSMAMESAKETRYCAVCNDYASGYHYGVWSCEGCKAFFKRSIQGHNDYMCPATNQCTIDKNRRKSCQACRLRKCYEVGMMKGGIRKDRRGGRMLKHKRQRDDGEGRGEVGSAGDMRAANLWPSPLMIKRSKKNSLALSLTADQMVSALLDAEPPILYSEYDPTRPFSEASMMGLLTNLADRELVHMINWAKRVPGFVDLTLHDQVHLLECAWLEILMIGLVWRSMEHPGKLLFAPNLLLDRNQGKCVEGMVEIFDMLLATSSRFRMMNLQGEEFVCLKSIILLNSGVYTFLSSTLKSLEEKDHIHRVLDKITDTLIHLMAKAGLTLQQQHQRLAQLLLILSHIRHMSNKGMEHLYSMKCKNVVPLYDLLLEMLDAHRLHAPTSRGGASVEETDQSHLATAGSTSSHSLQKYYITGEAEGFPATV

CC(C)C(C)C
inactive: Potency [1] | Potency [2] | Potency [3] | Potency [4] | Potency [5] | Potency [6] | Potency [7] | outcome [8] | outcome [9] | Potency [10] | Potency [11] | Potency [12] | outcome [13] | outcome [14] | Potency [15] | outcome [16]

O=Cc1ccc(C(=O)O)cc1
inactive: Potency [1] | Potency [2] | Potency [3] | Potency [4] | Potency [5] | Potency [6] | Potency [7] | outcome [8] | outcome [9] | Potency [10] | Potency [11] | Potency [12] | outcome [13] | outcome [14] | Potency [15] | outcome [16]

CN(C)CCC[C@@]1(c2ccc(F)cc2)OCc2cc(C#N)ccc21
inactive: Potency [1] | Potency [2] | Potency [3] | Potency [4] | Potency [5] | Potency [6] | Potency [7] | outcome [8] | outcome [9] | Potency [10] | Potency [11] | Potency [12] | outcome [13] | outcome [14] | outcome [17] | Potency [18] | Potency [15]

CCCCN=C(N)N=C(N)N
inactive: Potency [1] | Potency [2] | Potency [3] | Potency [4] | Potency [5] | Potency [6] | Potency [7] | outcome [8] | outcome [9] | Potency [10] | Potency [11] | Potency [12] | outcome [13] | outcome [14] | Potency [18] | Potency [15] | outcome [16]

O=c1c(O)c(O)c1=O
inactive: Potency [1] | Potency [2] | Potency [3] | Potency [4] | Potency [5] | Potency [6] | Potency [7] | outcome [8] | outcome [9] | Potency [10] | Potency [11] | Potency [12] | outcome [13] | outcome [14] | Potency [15] | outcome [16]

C/C=C/C(=O)CCCC
inactive: Potency [1] | Potency [2] | Potency [3] | Potency [4] | Potency [5] | Potency [6] | Potency [7] | outcome [8] | outcome [19] | outcome [9] | Potency [10] | Potency [11] | Potency [12] | outcome [13] | outcome [16]

CCCCCCCCCCCCCCCC(=O)OC
inactive: cytotoxicity [1] -19.7% [at 15.8 µM] | cytotoxicity increase [2] -22.4% [at 15.8 µM] | activity change, negative = cytotoxicity [3] -3.44% [at 15.8 µM] | cytotoxicity increase [4] -5.35% [at 15.8 µM] | cytotoxicity [5] -12.7% [at 15.8 µM] | cytotoxicity increase [6] -21.5% [at 15.8 µM] | cytotoxicity increase [7] -3.06% [at 15.8 µM] | activity change, negative = cytotoxic [8] -7.62% [at 15.8 µM] | activity change, negative = cytotoxicity [9] 0.781% [at 15.8 µM] | activity change [10] 0.239% [at 15.8 µM, hits give high values] | activity change, negative = cytotoxicity [11] -16.3% [at 15.8 µM] | cytotoxicity increase [12] -16.6% [at 15.8 µM] | activity change, negative = cytotoxicity [13] 6.9% [at 19 µM] | viability change, negative = cytotoxic [14] 3.68% [at 19 µM] | activity change, negative = inhibition [15] 2.36% [at 19 µM] | activity change, negative = cytotoxicity [16] -1.77% [at 19 µM]

Cc1nnc(C(=O)NC(C)(C)c2nc(C(=O)NCc3ccc(F)cc3)c(O)c(=O)n2C)o1
inactive: Potency [1] | Potency [2] | Potency [3] | Potency [4] | Potency [5] | Potency [6] | Potency [7] | outcome [8] | outcome [9] | Potency [10] | Potency [11] | Potency [12] | outcome [13] | outcome [14] | Potency [18] | Potency [15] | outcome [16]
